High-throughput results deposited in PubChem by National Center for Advancing Translational Sciences (NCATS).
The list is not random: actives were taken first. Their share in the collection is about 4.2%.
PLK1 PBD block: inhibitors of human PLK1 polo-box domain binding | P53350 | Plk1 PBD binding of FITC phosphopeptide, fluorescence polarization | Potency, µM, usual class: inhibitors | 360,000 compounds, 2.8% hits | AID 720504; also: series mostly up to about 57 µM; nearly all actives have a fitted effect of over 65% in size
Target sequence (P53350 whole entry, looked up, the tested form may be a part): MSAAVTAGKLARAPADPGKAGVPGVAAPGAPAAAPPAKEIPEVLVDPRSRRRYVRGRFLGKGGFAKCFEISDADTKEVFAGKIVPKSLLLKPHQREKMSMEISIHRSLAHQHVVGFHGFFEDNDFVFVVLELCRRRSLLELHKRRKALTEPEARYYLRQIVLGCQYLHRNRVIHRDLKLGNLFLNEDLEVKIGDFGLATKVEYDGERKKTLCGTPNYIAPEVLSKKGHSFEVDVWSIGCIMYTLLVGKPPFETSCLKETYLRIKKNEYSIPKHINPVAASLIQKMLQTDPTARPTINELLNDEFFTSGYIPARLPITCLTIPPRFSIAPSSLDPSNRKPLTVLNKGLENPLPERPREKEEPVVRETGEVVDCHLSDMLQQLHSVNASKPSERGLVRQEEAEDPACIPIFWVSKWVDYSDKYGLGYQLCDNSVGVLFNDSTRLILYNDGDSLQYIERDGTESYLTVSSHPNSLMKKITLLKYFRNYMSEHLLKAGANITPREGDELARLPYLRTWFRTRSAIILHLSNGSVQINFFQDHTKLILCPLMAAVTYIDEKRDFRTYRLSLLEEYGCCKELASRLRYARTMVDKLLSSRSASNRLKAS
VDR inhibitor: inhibitors of human vitamin D receptor; VDR-SRC2-3 peptide fluorescence polarization, 2 h; P11473; Potency, µM, hits mostly inhibitors; 400,000 compounds, 0.93% hits
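FP read-out; VDR + SRC2-3 coactivator peptide; 23 nl compound by pintool; 2 h RT incubation; reagents held at 4 deg C, protected from light.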
ALOX12 inh: inhibitors of human 12S-lipoxygenase ALOX12; P18054; purified 12hLO, xylenol orange hydroperoxide absorbance; Potency, µM (highest dose often 108 µM), most hits filed as inhibitors; 580,000 compounds, 1.1% hits
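Purified human 12hLO at 150 nM in 25 mM Hepes, 0.01% Triton X-100, pH 7.0, preincubated 15 min at room temperature with compound. Reaction started with 40 uM arachidonic acid, 30 min at room temperature. Hydroperoxide measured by Fe-xylenol orange, 573/405 nm absorbance ratio.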
Sfp inh: Sfp phosphopantetheinyl transferase inhibition; Potency, µM, most hits filed as inhibitors; Q9F4F7; 310,000 compounds, 3.5% hits; Biochemical Sfp PPTase activity, qHTS;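 also: the enzyme is Sfp with the accession as filed and its product quenches rhodamine fluorescence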
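Step 1, compound plus 15 nM Sfp-PPTase, 15 min, room temperature. Step 2, add rhodamine-CoA (5 uM) and BHQ-2-YbbR (12.5 uM). Step 3, read 525/598 nm fluorescence at 0 and 30 min.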
Large screens that a line does not name were inactive. Calls follow the shape of the dose curve; as a rule, active = well fitted curve in the direction sought with a large enough effect; inconclusive = small, poorly fitted or top-dose-only effect, or another doubt; inactive = no such curve, though single readings can be large; an effect the other way counts as inactive or inconclusive.

COc1ccc(CN2CCC3(CC2)C(C(=O)O)CC(=O)N3C)cc1 (stereo not given)	none (no result: PLK1 PBD block, VDR inhibitor, Sfp inh)
COC(=O)[C@@]1(C)[C@H]2C(=O)N(C)C(=O)[C@H]2[C@H]2CN=C(SCc3ccccc3)N21	none (no result: Sfp inh)
C/C(=N/Nc1ccccc1)c1ccc([N+](=O)[O-])cc1	ALOX12 inh 1.6µM (no result: PLK1 PBD block, VDR inhibitor, Sfp inh)
COc1ccc(Cl)cc1S(=O)(=O)NC1CC(C)(C)NC(C)(C)C1	none
O=C1CCCC2=C1C(c1ccc(Br)cc1)c1c([nH]c(=S)[nH]c1=O)N2 (stereo not given)	PLK1 PBD block 26.7µM, VDR inhibitor inconclusive, ALOX12 inh inconclusive
COC(=O)c1cc(Cl)c(NC(=O)c2ccc(C(C)(C)C)cc2)cc1OC	Sfp inh 14µM
Cc1ccc(C2C(C#N)=C(N)OC3=C2C(=O)CCC3)s1 (stereo not given)	PLK1 PBD block inconclusive
CC(=O)Nc1ccc(S(=O)(=O)Nc2nc3ccccc3nc2Nc2cccc(Cl)c2)cc1	ALOX12 inh 16µM (no result: PLK1 PBD block, VDR inhibitor, Sfp inh)
COCc1cc(O)c(O)c(O)c1-c1c(COC)cc(O)c(O)c1O	VDR inhibitor 16µM, Sfp inh 7.9µM (no result: PLK1 PBD block, ALOX12 inh)
Cn1sc(NC(=O)c2ccc(Cl)cc2)nc1=O	ALOX12 inh inconclusive, Sfp inh 56.2µM
COc1ccc(OCC(=O)Nc2ccc3nn(-c4ccc(OC)cc4)nc3c2)cc1	none (no result: PLK1 PBD block, Sfp inh)
CCOC(=O)N1CCN(Cc2ccccn2)CC1	ALOX12 inh inconclusive, Sfp inh 79.4µM
CCOc1ccccc1NC(=O)CCS(=O)(=O)c1ccc2c(c1)CC(C)N2C(C)=O (stereo not given)	PLK1 PBD block inconclusive, ALOX12 inh inconclusive
COCCn1c(=NC(=O)CSCC(=O)Nc2cc(C)on2)sc2cc(C(=O)OC)ccc21	PLK1 PBD block 27µM
O=C(O)CCn1c2ccccc2c2nc3ccccc3nc21	none
Cc1ccc(-n2c(Cn3ncc4ccccc4c3=O)n[nH]c2=S)cc1	none
O=C(CSc1nc(O)cc(=O)[nH]1)C1CC1	Sfp inh 71µM
CC1(C)CC(=O)C(CS(=O)(=O)c2ccccc2)=C(O)C1	PLK1 PBD block inconclusive, VDR inhibitor inconclusive, Sfp inh 50.1µM
COc1ccc(NC(=O)NCc2ccccc2F)cc1OC	none
O=C(NNC(=S)NC1CCCCC1)c1sc2ccccc2c1Cl	PLK1 PBD block 21µM
c1cncc(-c2nc(NCc3ccco3)c3ccccc3n2)c1	Sfp inh 79µM
COc1ccc(S(=O)(=O)CCC(=O)NC2CCCCC2)cc1	PLK1 PBD block 30µM
COc1ccccc1N1CCN(CCCN2C(=O)C3CCCCN3C2=O)CC1 (stereo not given)	none (no result: Sfp inh)
Cc1ccc(/C=C/C(=O)Nc2nccs2)o1	ALOX12 inh inconclusive, Sfp inh inconclusive
O=C1CC(N(C(=O)c2ccco2)c2ccc(F)cc2)C(=O)N1c1ccc(F)cc1 (stereo not given)	none
CC(C)(C)NC(=O)C[C@H]1C[C@H](C(=O)N2CCOCC2)[C@@]2(C)c3[nH]c4cc(-c5ccco5)ccc4c3CCN2C1=O	none (no result: ALOX12 inh, Sfp inh)
Fc1ccc(N2CCN(Cc3cccn3-c3nnc(N4CCN(C5CCCCC5)CC4)s3)CC2)cc1	none (no result: PLK1 PBD block, Sfp inh)
Nc1nc(N)c(S(=O)(=O)c2ccccc2)c(Nc2ccccc2)n1	none (no result: PLK1 PBD block, Sfp inh)
O=c1[nH]c2ccccc2c2oc(CCl)nc12	PLK1 PBD block inconclusive, ALOX12 inh inconclusive, Sfp inh 6.31µM
CCOc1cccc(NC(=O)/C(C#N)=C\c2cccnc2)c1	PLK1 PBD block 18.9µM, VDR inhibitor inconclusive
S=c1[nH]nc(Cc2ccc(Cl)cc2)o1	PLK1 PBD block 34µM, ALOX12 inh inconclusive
COc1cc(-c2cc(-c3ccccc3)nc3c(C)noc23)ccn1	none (no result: PLK1 PBD block, VDR inhibitor, Sfp inh)
Clc1ccccc1CO/N=C1\CCCc2nonc21	none
O=C(O)CCCOc1cccc(Br)c1	none (no result: PLK1 PBD block, VDR inhibitor, Sfp inh)
Cc1ccccc1NC(=O)CN1C(=O)C2C3CC(C(Br)C3Br)C2C1=O (stereo not given)	PLK1 PBD block 4.74µM, VDR inhibitor 79.4µM, ALOX12 inh inconclusive, Sfp inh 56.2µM
COc1ccc(CN(C(=O)c2cc(=O)c3cc(Cl)ccc3o2)C2CCS(=O)(=O)C2)cc1OC (stereo not given)	none (no result: PLK1 PBD block, VDR inhibitor, Sfp inh)
COc1ccc(CNC(=O)[C@H](C)NC(=O)C2CC(=O)N(c3ccc4c(c3)OCO4)C2)cc1 (stereo not given in full)	none
COCCNC(=O)c1onc(CSc2ccccn2)c1C(=O)NCCOC	none (no result: Sfp inh)
Cc1ccc(/C=C/C(=O)c2cc(Cl)ccc2O)cc1	none (no result: PLK1 PBD block, VDR inhibitor, Sfp inh)
CCOC(=O)N1CCN(Cc2ccc(O)c3ncccc23)CC1	PLK1 PBD block 26.7µM, VDR inhibitor inconclusive, ALOX12 inh 25.1µM
Cc1ccc(/C(O)=C2\C(=O)C(=O)N(c3nc4ccccc4s3)C2c2ccc(O)cc2)cc1 (stereo not given)	ALOX12 inh 17.8µM (no result: PLK1 PBD block, VDR inhibitor, Sfp inh)
CC1CCC(C(C)C)C(=O)/C1=C/c1ccc(N)cc1 (stereo not given)	PLK1 PBD block 24µM, VDR inhibitor inconclusive
O=C(Cn1cc(C(F)(F)F)ccc1=O)N/N=C/c1ccccc1O	PLK1 PBD block 30µM, VDR inhibitor inconclusive
CC(=O)ON=C1C=CC(=C(C#N)c2ccccc2)C=C1	PLK1 PBD block 2.38µM (no result: VDR inhibitor, Sfp inh)
CN(C)CCCN(C(=O)c1ccc2c(c1)OCCO2)c1nc2ccc(Cl)cc2s1	ALOX12 inh 45µM (no result: PLK1 PBD block, VDR inhibitor)
COc1ccc(C(=O)O/N=C(\N)c2ccc(OC)c(OC)c2)cc1	none
[O-]c1c[n+](-c2ccc(-[n+]3cc([O-])on3)cc2)no1	VDR inhibitor inconclusive, ALOX12 inh inconclusive, Sfp inh 56µM
CC[C@]12c3[nH]c4cc(-c5ccco5)ccc4c3CCN1C(=O)[C@@H](CC(=O)NC/C=C(\C)CCC=C(C)C)C[C@@H]2C(=O)N1CCN(C(=O)c2ccco2)CC1	PLK1 PBD block 24µM (no result: ALOX12 inh, Sfp inh)
O=C(Cc1cc(=O)[nH]c(=O)[nH]1)NCC1CCCO1 (stereo not given)	ALOX12 inh inconclusive
CCOC(=O)C(CC)Sc1nc2c(c(=O)[nH]c(=O)n2C)n1CCc1ccccc1 (stereo not given)	PLK1 PBD block 24µM, ALOX12 inh inconclusive, Sfp inh inconclusive
CC(C)CN1CCC(=O)N([C@H](CSc2ccccc2)Cc2ccccc2)CC1	PLK1 PBD block 21.2µM, VDR inhibitor inconclusive
CCCc1nn2cc(-c3ccc(C)c(C)c3)nc2s1	none (no result: PLK1 PBD block, Sfp inh)
O=C(N/N=C/c1ccncc1)c1nc2ccccc2c(=O)[nH]1	Sfp inh inconclusive
COc1ccccc1-c1cc(C(F)(F)F)nc(S(=O)(=O)CCCC(=O)N2CCCCC2C)n1 (stereo not given)	PLK1 PBD block inconclusive, VDR inhibitor 32µM
COc1ccc(C(=O)Nc2cccc(/C=C(\CCC(=O)O)c3nc4ccccc4s3)c2)cc1	PLK1 PBD block 10.6µM, VDR inhibitor inconclusive
Cc1ccc2c(c1)sc1nc(=O)ccn12	PLK1 PBD block 15µM
O=C1NC(=Nc2ccccc2)S/C1=C\C=C\c1ccco1	PLK1 PBD block inconclusive, VDR inhibitor inconclusive, ALOX12 inh 50µM
